Results: article PMC9911399, “Two distinct binding modes provide the RNA-binding protein RbFox with extraordinary sequence specificity”
Substitutions are numbered along the chain they refer to; changes in the protein carry UniProt numbers. The full ranking holds about 16,000 sequences; the median of “ka relative to ugcaugu” is about 0.0091, and the highest 2% start at about 0.032. The list comes from a sample in which the highest values are over-represented; it also holds similar and randomly drawn sequences.

T1: RBFOX1 RRM (Homo sapiens, UniProt Q9NWB1 109-208)
T1 sequence: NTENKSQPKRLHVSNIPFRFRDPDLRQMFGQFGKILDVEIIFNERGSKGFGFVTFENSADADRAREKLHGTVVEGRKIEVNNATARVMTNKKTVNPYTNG

B1: GUAGAGU (DNA:RNA)
RNA: GGGAGACCGGAAUUCAGAUUGUCCGUAGAGUUUAAAUCCCGUCGUAGCCACCA
DNA 1: CAATCTGAATTCCGGTCTCCC
DNA 2: TGGTGGCTACGACGGGATT
B2: GCCUGAA (DNA:RNA)
RNA: B1 RNA with U26C, A27C, G28U, A29G, G30A, U31A
DNA 1: CAATCTGAATTCCGGTCTCCC
DNA 2: TGGTGGCTACGACGGGATT
B3: UGACUGG (DNA:RNA)
RNA: B1 RNA with G25U, U26G, G28C, A29U, U31G
DNA 1: CAATCTGAATTCCGGTCTCCC
DNA 2: TGGTGGCTACGACGGGATT
B4: UGACUGU (DNA:RNA)
RNA: B1 RNA with G25U, U26G, G28C, A29U
DNA 1: CAATCTGAATTCCGGTCTCCC
DNA 2: TGGTGGCTACGACGGGATT
B5: UGACUGA (DNA:RNA)
RNA: B1 RNA with G25U, U26G, G28C, A29U, U31A
DNA 1: CAATCTGAATTCCGGTCTCCC
DNA 2: TGGTGGCTACGACGGGATT
B6: GCCUGAC (DNA:RNA)
RNA: B1 RNA with U26C, A27C, G28U, A29G, G30A, U31C
DNA 1: CAATCTGAATTCCGGTCTCCC
DNA 2: TGGTGGCTACGACGGGATT
B7: UGCUGAC (DNA:RNA)
RNA: GGGAGACCGGAAUUCAGAUUGUCCUGCUGACUUAAAUCCCGUCGUAGCCACCA
DNA 1: CAATCTGAATTCCGGTCTCCC
DNA 2: TGGTGGCTACGACGGGATT
B8: UGACUUG (DNA:RNA)
RNA: B7 RNA with C27A, U28C, G29U, A30U, C31G
DNA 1: CAATCTGAATTCCGGTCTCCC
DNA 2: TGGTGGCTACGACGGGATT
B9: UGACUGC (DNA:RNA)
RNA: B7 RNA with C27A, U28C, G29U, A30G
DNA 1: CAATCTGAATTCCGGTCTCCC
DNA 2: TGGTGGCTACGACGGGATT
B10: CUGACUG (DNA:RNA)
RNA: B1 RNA with G25C, A27G, G28A, A29C, G30U, U31G
DNA 1: CAATCTGAATTCCGGTCTCCC
DNA 2: TGGTGGCTACGACGGGATT
B11: UGACCGU (DNA:RNA)
RNA: B1 RNA with G25U, U26G, G28C, A29C
DNA 1: CAATCTGAATTCCGGTCTCCC
DNA 2: TGGTGGCTACGACGGGATT
B12: GCCAGAC (DNA:RNA)
RNA: B7 RNA with U25G, G26C, U28A
DNA 1: CAATCTGAATTCCGGTCTCCC
DNA 2: TGGTGGCTACGACGGGATT
B13: UCCUGAC (DNA:RNA)
RNA: B7 RNA with G26C
DNA 1: CAATCTGAATTCCGGTCTCCC
DNA 2: TGGTGGCTACGACGGGATT
B14: CGAGAAA (DNA:RNA)
RNA: B1 RNA with G25C, U26G, G30A, U31A
DNA 1: CAATCTGAATTCCGGTCTCCC
DNA 2: TGGTGGCTACGACGGGATT
B15: GAUAUCG (DNA:RNA)
RNA: B1 RNA with U26A, A27U, G28A, A29U, G30C, U31G
DNA 1: CAATCTGAATTCCGGTCTCCC
DNA 2: TGGTGGCTACGACGGGATT
B16: GGCGCCU (DNA:RNA)
RNA: B1 RNA with U26G, A27C, A29C, G30C
DNA 1: CAATCTGAATTCCGGTCTCCC
DNA 2: TGGTGGCTACGACGGGATT
B17: UGCCCAG (DNA:RNA)
RNA: B7 RNA with U28C, G29C, C31G
DNA 1: CAATCTGAATTCCGGTCTCCC
DNA 2: TGGTGGCTACGACGGGATT
B18: UGCGAGG (DNA:RNA)
RNA: B1 RNA with G25U, U26G, A27C, U31G
DNA 1: CAATCTGAATTCCGGTCTCCC
DNA 2: TGGTGGCTACGACGGGATT
B19: GUAGCGU (DNA:RNA)
RNA: B1 RNA with A29C
DNA 1: CAATCTGAATTCCGGTCTCCC
DNA 2: TGGTGGCTACGACGGGATT
B20: UUUAAGG (DNA:RNA)
RNA: B1 RNA with G25U, A27U, G28A, U31G
DNA 1: CAATCTGAATTCCGGTCTCCC
DNA 2: TGGTGGCTACGACGGGATT

Biological target: T1, RBFOX1 RRM
Assay: EMSA; HiTS-Eq, 1 nM pool, 10 min; buffer printed only for the single-RNA assays: 10 mM Tris pH 7.5, 150 mM NaCl, 3.4 mM EDTA, 0.001% NP-40, 30 C
Settings: tags: His6 N-terminal (pET28a); label: 5' 32P
In short: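 Relative association constants, normalised to the cognate motif, were derived by comparing read counts of each RNA species with those of the control reaction. The RNA sequenced was the free fraction, separated by 8% native PAGE after a 10 min equilibration in 50 µL of 1 nM 5′-radiolabelled RNA (7 randomized nucleotides) with increasing concentrations of purified wild-type or mutant RbFox RRM.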

Q: With B1 as the binder, how does the binding signal read?
A: 0.0112 KA relative to UGCAUGU

Q: For B2, which binding signal is on record?
A: 0.0276 KA relative to UGCAUGU

Q: With B3 as the binder, how does the binding signal read?
A: 0.0284 KA relative to UGCAUGU

Q: For B4, which binding signal is on record?
A: 0.032 KA relative to UGCAUGU

Q: With B5 as the binder, how does the binding signal read?
A: 0.0256 KA relative to UGCAUGU

Q: For B6, which binding signal is on record?
A: 0.0331 KA relative to UGCAUGU

Q: With B7 as the binder, how does the binding signal read?
A: 0.0249 KA relative to UGCAUGU

Q: Which binding signal does the source give for B8 here?
A: 0.0454 KA relative to UGCAUGU

Q: For B9, which binding signal is on record?
A: 0.039 KA relative to UGCAUGU

Q: B10 was tested. Which binding signal did it give?
A: 0.0302 KA relative to UGCAUGU

Q: Which binding signal does the source give for B11 here?
A: 0.0185 KA relative to UGCAUGU

Q: How did the binding signal turn out when B12 was run?
A: 0.0114 KA relative to UGCAUGU

Q: B13 was tested. Which binding signal did it give?
A: 0.0129 KA relative to UGCAUGU

Q: For B14, which binding signal is on record?
A: 0.00724 KA relative to UGCAUGU

Q: Which binding signal does the source give for B15 here?
A: 0.0155 KA relative to UGCAUGU

Q: With B16 as the binder, how does the binding signal read?
A: 0.00816 KA relative to UGCAUGU

Q: For B17, which binding signal is on record?
A: 0.0164 KA relative to UGCAUGU

Q: B18 was tested. Which binding signal did it give?
A: 0.0231 KA relative to UGCAUGU

Q: How did the binding signal turn out when B19 was run?
A: 0.0174 KA relative to UGCAUGU

Q: With B20 as the binder, how does the binding signal read?
A: 0.0043 KA relative to UGCAUGU
